In paper PMC4552634, “A New Set of Chemical Starting Points with Plasmodium falciparum Transmission-Blocking Potential for Antimalarial Drug Discovery” (PLoS ONE, 2015):
Out of some 13,000 compounds screened, about 3,200 (25%) showed an effect of 50% or more. This is one part of the list.

These compounds were tested on P. falciparum stage V gametocytes. Settings: 48 h, 5 µM; inhibitor.
Design: BacTiter-Glo ATP luminescence viability of purified stage V gametocytes in 384-well plates, per cent inhibition versus DMSO
In the case of `COc1ccc(CCNC(=O)c2cc(C)ccc2O)cc1-c1ccc(C(C)(C)C)cc1` [TCMDC-136184], the “% Inhibition” value is reported as 6.315%.
In the case of `CN(C)C1CCN(Cc2ccc(N3CCN(Cc4cccc5[nH]ccc45)CC3)nc2)CC1` [TCMDC-125091], the “% Inhibition” value is reported as 12.57%.
With `COc1ccc(-n2nc(C(=O)NCc3ccccc3OC)c3ccccc3c2=O)cc1` [TCMDC-125443] the “% Inhibition” value was -5.134%.
For `C(=N\Nc1nccc2sc(-c3ccccc3)cc12)/c1cccnc1` [TCMDC-135190], the “% Inhibition” value was -94.18%.
In the case of `Cc1cc(OCCCN2CCCCC2C)ccc1NC(=O)COc1ccc(Cl)cc1C(=O)c1cc(Cl)cc(C#N)c1` (stereo not drawn) [TCMDC-134727], the “% Inhibition” value is reported as 73.35%.
With `CC(CNC(=O)c1cc2c(Cl)cc(Cl)cc2[nH]1)CNc1cc(=O)c2ccccc2[nH]1` (stereo not drawn) [TCMDC-140624] the “% Inhibition” value was -21.72%.
In the case of `O=C(NCC(CCN1CCC(c2c[nH]c3ccccc23)CC1)c1ccccc1)Nc1ccc(Cl)c(Cl)c1` (stereo not drawn) [TCMDC-139626], the “% Inhibition” value is reported as 1.901%.
`CN(C)CCCc1cc2c(cc1Cl)CCN2C(=O)Nc1ccc(-c2ccncc2)c2ccccc12` [TCMDC-139215] was tested, and the “% Inhibition” value was -22.47%.
For `COc1ccc(N2C(=O)c3c(c4ccccc4n3C)C2c2ccccc2O)cc1` (stereo not drawn) [TCMDC-124403], the “% Inhibition” value was -39.6%.
`Cc1cccc2nc(-c3cccc(-c4ccc(C(=O)NCc5nccn5C)cc4)c3)[nH]c12` [TCMDC-132356] was tested, and the “% Inhibition” value was 7.308%.
With `CCCN(c1ccc(O)c(CN2CCCCC2)c1)c1ccc([N+](=O)[O-])cn1` [TCMDC-137486] the “% Inhibition” value was 15.96%.
`Cc1cc(C(=O)NC2CCN(CC3(c4ccc(Cl)cc4)CCC3)CC2)on1` [TCMDC-124833] was tested, and the “% Inhibition” value was 85.33%.
In the case of `N#Cc1ccc2c(c1)CCN(CCC1CCC(NC(=O)/C=C/c3c[nH]c4c(Br)cccc34)CC1)CC2` (stereo not drawn) [TCMDC-139672], the “% Inhibition” value is reported as -4.951%.
In the case of `COc1ccc2nc(C)cc(NN=Cc3ccc([N+](=O)[O-])o3)c2c1` [TCMDC-142036], the “% Inhibition” value is reported as 11.78%.
With `CC(=O)Nc1ccc(OCCCCN(Cc2ccccc2OC(F)(F)F)c2ccc(C(F)(F)F)c(C#N)c2)c(Cl)c1` [TCMDC-132788] the “% Inhibition” value was 39.51%.
`CC(=O)Nc1ccc(C(=O)Nc2ccc(-c3cccc(-c4nc5c(C)cccc5[nH]4)c3)cc2)cn1` [TCMDC-136831] was tested, and the “% Inhibition” value was 74.93%.
With `COc1ccc(CNCc2ccc(F)cc2)cc1-c1ccc(S(=O)(=O)NCCN2CCCC2)s1` [TCMDC-132297] the “% Inhibition” value was 108.7%.
`COc1ccc2nc(N=C3NC4(c5ccccc5)NC(=Nc5nc6ccc(OC)cc6[nH]5)NC4(c4ccccc4)N3)[nH]c2c1` (stereo not drawn) [TCMDC-139632] was tested, and the “% Inhibition” value was -5.623%.
With `c1cc(CNCCN2CCNCC2)cc(-c2cccc(-c3nc4ccccc4[nH]3)c2)c1` [TCMDC-132859] the “% Inhibition” value was 95.66%.
For `COc1cc2c(cc1OC)CC(NCc1ccc(-c3ccc4nc[nH]c4c3)cc1)C2` [TCMDC-133474], the “% Inhibition” value was 37.11%.
`OC[C@H]1CCCN1CC#Cc1cc2c(Nc3ccc(OCc4cccc(F)c4)c(Cl)c3)ncnc2s1` [TCMDC-138787] was tested, and the “% Inhibition” value was -22.43%.
With `O=C(Nc1ccc(N2CCNCC2)nc1)c1oc(-c2ccccc2)nc1C(F)(F)F` [TCMDC-135131] the “% Inhibition” value was 3.26%.
`CN(C)CCCN(C)C(=O)c1cc2cc(-c3ccccc3)ccc2n1S(=O)(=O)c1ccccc1` [TCMDC-139127] was tested, and the “% Inhibition” value was 25.92%.
In the case of `Cc1[nH]c(C)c(-c2ccc(OCc3ccc(F)cc3)cc2)c(=O)c1Br` [TCMDC-138928], the “% Inhibition” value is reported as 4.156%.
With `CC(C)(C)c1ccc(CNC(=O)/C=C/c2ccc(-c3nc4ccc(C(C)(C)C)cc4[nH]3)cc2)cc1` [TCMDC-140459] the “% Inhibition” value was 15.07%.
`O=C(Nc1ccc(F)c(F)c1)c1ccc(CN2CCCN(Cc3cccc(F)c3)CC2)cc1` [TCMDC-136389] was tested, and the “% Inhibition” value was 9.307%.
With `CCc1nc(N)nc(N)c1-c1ccc(F)cc1` [TCMDC-137722] the “% Inhibition” value was 5.569%.
For `O=C(NCCc1ccccc1)N(Cc1cccc(-c2ccc(CNCCc3ccccc3)cc2)c1)C1CCN(Cc2ccccc2)CC1` [TCMDC-140617], the “% Inhibition” value was 94.88%.
In the case of `CN(C)CCOc1cc(NC(=O)Nc2ccc(-c3ccncc3)c(C(F)(F)F)c2)ccc1Cl` [TCMDC-139224], the “% Inhibition” value is reported as -31.22%.
With `CC(=O)Oc1c(Br)c(C)nc(C)c1-c1ccc(Oc2ccc(OC(F)(F)F)cc2)cc1` [TCMDC-137383] the “% Inhibition” value was 72.41%.
`C=CCOc1ccc2ccccc2c1CNCCCCCCNCc1c(OCC=C)ccc2ccccc12` [TCMDC-137340] was tested, and the “% Inhibition” value was 119.9%.
In the case of `CC(O)C(C)(CO)NCc1ccc2c3c(cccc13)-c1ccccc1-2` (stereo not drawn) [TCMDC-138117], the “% Inhibition” value is reported as 15.45%.
In the case of `COc1cc(NC(=O)/C=C/c2cc(F)cc(F)c2F)cc(OCCN2CCN(CCN3CCOCC3)CC2)c1` [TCMDC-140930], the “% Inhibition” value is reported as -13.83%.
In the case of `O=C(N[C@@H](CC1CCCCC1)C(=O)NCCN1CCCCC1)c1ccc(O)c(-c2cccc(C(F)(F)F)c2)c1` [TCMDC-140818], the “% Inhibition” value is reported as 37.36%.
With `CC1CCCC(Nc2noc(-c3sccc3Br)n2)C1` (stereo not drawn) [TCMDC-134184] the “% Inhibition” value was -4.566%.
With `CC=CC(=O)N1CCN(c2nccc(-c3ccc(C(C)(C)C)cc3)n2)CC1` [TCMDC-124777] the “% Inhibition” value was 7.647%.
With `CCC(=O)Nc1cc(=O)[nH]c2nc(-c3ccc(Cl)cc3)nn12` [TCMDC-125473] the “% Inhibition” value was -75.71%.
In the case of `CCOC(=O)C1=C(C)NC2=C(C(=O)CCC2)C1c1cn(Cc2ccc(Cl)cc2Cl)nc1-c1ccccc1` (stereo not drawn) [TCMDC-125393], the “% Inhibition” value is reported as -36.58%.
`COc1ccc(N2C(N)=NC(N)=NC2(C)C)cc1OC` [TCMDC-124282] was tested, and the “% Inhibition” value was 18.93%.
In the case of `Cc1cc(C)c2c(c1)C(=NO)CCN2` [TCMDC-140382], the “% Inhibition” value is reported as -79.12%.
With `Cc1nc(SCC(=O)N2CCCC2=O)c2c(C)c(C)sc2n1` [TCMDC-123558] the “% Inhibition” value was 5.306%.
In the case of `CC(C)CNC(=O)c1ccc(-c2cccc(CN3CCC(N4CCCC4)CC3)c2)nc1` [TCMDC-134223], the “% Inhibition” value is reported as 24.52%.
`CCOc1ccccc1CCNC(C)Cc1ccc(C(=O)Nc2ccc(CC(C)NCCc3cccc(Cl)c3)cc2)cc1` (stereo not drawn) [TCMDC-139805] was tested, and the “% Inhibition” value was 111.8%.
For `Cc1c(S(=O)(=O)Nc2ccc3ccn(CCN(C)C)c3c2)sc2ccc(Cl)cc12` [TCMDC-139126], the “% Inhibition” value was -31.84%.
In the case of `CCCCCCn1c(Sc2ccc(C#N)c([N+](=O)[O-])c2)nnc1-c1ccccc1` [TCMDC-135607], the “% Inhibition” value is reported as 41.57%.
`CCCCCCn1c(Sc2ccc(C#N)c([N+](=O)[O-])c2)nnc1-c1cccs1` [TCMDC-135586] was tested, and the “% Inhibition” value was 11.04%.
For `CC(CN1CCN(CC(c2ccc(F)cc2)N2CCN(C)CC2)CC1)C(=O)c1ccc(O)cc1` (stereo not drawn) [TCMDC-125496], the “% Inhibition” value was 29.96%.
In the case of `O=c1cc(NCCCNCc2cn(S(=O)(=O)c3ccccc3)c3ccccc23)[nH]c2ccccc12` [TCMDC-140361], the “% Inhibition” value is reported as 89.9%.
In the case of `CNCCNCc1ccc(-c2ccc(-c3nc4ccc(C(F)(F)F)cc4[nH]3)cc2)cc1` [TCMDC-132833], the “% Inhibition” value is reported as 32.25%.
In the case of `Cc1ccc(F)c(CN2CCC(N3CC(c4ccccc4)(c4ccccc4)OC3=O)CC2)c1Cl` [TCMDC-136067], the “% Inhibition” value is reported as -42.69%.
`COc1cc2c(cc1OC)-c1cc(=Nc3c(C)cc(C)cc3C)n(C)c(=O)n1CC2` [TCMDC-125545] was tested, and the “% Inhibition” value was 16.19%.
`CCN(CC)CCCC(C)Nc1c2ccccc2nc2c1ccc1ccccc12` (stereo not drawn) [TCMDC-137517] was tested, and the “% Inhibition” value was 51.71%.
For `COc1ccc(NC(=O)N2CCN(CCCCCNC(=O)/C=C/c3ccc(C(F)(F)F)cc3)CC2)cc1Cl` [TCMDC-136097], the “% Inhibition” value was -39.25%.
For `NC1=NC2(CCCC2)N(c2ccc(Cl)cc2)C(N)=N1` [TCMDC-137719], the “% Inhibition” value was 0.5076%.
`COc1ccc(CNC(=O)c2cc3c(=O)n4ccccc4nc3n(CCc3ccccc3)c2=N)cc1` [TCMDC-124474] was tested, and the “% Inhibition” value was -41.5%.
For `O=C(NCCCCCN1CCC(c2c[nH]c3ccccc23)CC1)Nc1ccc(I)c(Cl)c1` [TCMDC-139202], the “% Inhibition” value was -23.12%.
For `c1ccc(-c2nnc(-c3ccccn3)nc2NC2CCCCC2)cc1` [TCMDC-123764], the “% Inhibition” value was 29.34%.
`O=S(=O)(Nc1ccc(CCN2CCCCC2CCN2CCCC2)cc1)c1cccc2cccnc12` (stereo not drawn) [TCMDC-134096] was tested, and the “% Inhibition” value was 43.66%.
`O=S(=O)(NCCN1CCCC1)c1ccc(-c2ccc(CN3Cc4ccccc4C3)cc2)s1` [TCMDC-132286] was tested, and the “% Inhibition” value was 9.199%.
For `N#CC(c1ccc(Br)cc1)c1ccc2c(C(F)(F)F)cc(C(F)(F)F)nc2n1` (stereo not drawn) [TCMDC-123754], the “% Inhibition” value was 9.304%.
In the case of `NC(=O)C1CCN(Cc2ccc(-c3ccc(-c4nc5cc(C(F)(F)F)ccc5[nH]4)s3)cc2)CC1.O=C(O)C(F)(F)F` [TCMDC-132687], the “% Inhibition” value is reported as -37.37%.
For `CCOC(=O)CNC(=O)N1CCN(C(=O)NCC(=O)OCC)CC1` [TCMDC-138998], the “% Inhibition” value was -3.887%.
In the case of `Cc1ccc(NC(=O)c2ccc(CN3CCCN(CCC(C)C)CC3)cc2)cc1F` [TCMDC-136410], the “% Inhibition” value is reported as -21.57%.
With `CCCN(CCC)C(=O)c1cc(C(=O)N[C@@H](Cc2ccccc2)[C@H](O)CNCc2cccc(C(F)(F)F)c2)cc(N2CCCCS2(=O)=O)c1` [TCMDC-138883] the “% Inhibition” value was -16.54%.
In the case of `CC(=NNc1nc2ccccc2s1)c1ccccn1` [TCMDC-124267], the “% Inhibition” value is reported as 64.52%.
`Nc1ncc(-c2ccsc2)cc1-c1nc2ccccc2[nH]1` [TCMDC-133557] was tested, and the “% Inhibition” value was 13.31%.
In the case of `CC(CN1CCN(C)CC1)C(=O)Nc1ccc(-c2ccc(-c3nc4ccccc4[nH]3)s2)cc1` (stereo not drawn) [TCMDC-137140], the “% Inhibition” value is reported as 86.65%.
With `COCCNC(=O)c1ccc(OC2CCN(Cc3ccc(F)c(F)c3)CC2)c(Cl)c1` [TCMDC-124653] the “% Inhibition” value was 4.866%.
For `O=C(NC1CCN(CC2(c3ccc(Cl)cc3)CCC2)CC1)c1cscn1` [TCMDC-124829], the “% Inhibition” value was 62.42%.
